# Screening data from PubChem.
# TDP1 cell noCPT = qHTS for Inhibitors of human tyrosyl-DNA phosphodiesterase 1 (TDP1): qHTS in cells in absence of CPT | Potency, µM (doses to about 46.2 µM), without a hit: top-dose activity change, negative = growth inhibition, usual class: inhibitors | 15% of 420,000 active | DT40 Tdp1-/- hTDP1 cells, no CPT, ATP luminescence, 48 h; also: potency is read from the fitted curve at half-maximal effect; nearly all actives have a fitted effect of over 55% in size
#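 Growth of hTDP1-complemented DT40 Tdp1-knockout cells is measured by ATP luminescence after at least 48 hr compound exposure at 37 °C, with DMSO substituting for the 20 nM CPT used in the parallel screen.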
# Six1-Eya2 blk = blocks human Six1 binding to Eya2. activity change, % (test concentration not listed). AlphaScreen GST-Six1/His-Eya2 binding, biochemical; stronger effect = lower value. AID 651725. 0.56% of 360,000 active; in the data active = activity change below about -65%; inconclusive = mostly about -30% to -63%
# Target sequence (O00167 whole entry, looked up): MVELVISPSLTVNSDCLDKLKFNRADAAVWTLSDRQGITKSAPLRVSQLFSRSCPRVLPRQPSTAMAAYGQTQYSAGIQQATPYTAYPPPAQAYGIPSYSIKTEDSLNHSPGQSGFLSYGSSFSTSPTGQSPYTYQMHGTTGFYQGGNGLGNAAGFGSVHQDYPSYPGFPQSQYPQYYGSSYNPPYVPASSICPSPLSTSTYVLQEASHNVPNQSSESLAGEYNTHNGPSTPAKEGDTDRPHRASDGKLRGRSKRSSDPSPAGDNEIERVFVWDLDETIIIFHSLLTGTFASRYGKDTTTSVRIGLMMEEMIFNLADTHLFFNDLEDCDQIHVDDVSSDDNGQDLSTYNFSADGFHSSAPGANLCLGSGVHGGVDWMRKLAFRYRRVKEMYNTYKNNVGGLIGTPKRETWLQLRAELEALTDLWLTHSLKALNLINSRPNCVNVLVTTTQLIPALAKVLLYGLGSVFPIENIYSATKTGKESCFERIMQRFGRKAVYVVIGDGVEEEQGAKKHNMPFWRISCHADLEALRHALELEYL
# Target sequence (Q15475 whole entry, looked up): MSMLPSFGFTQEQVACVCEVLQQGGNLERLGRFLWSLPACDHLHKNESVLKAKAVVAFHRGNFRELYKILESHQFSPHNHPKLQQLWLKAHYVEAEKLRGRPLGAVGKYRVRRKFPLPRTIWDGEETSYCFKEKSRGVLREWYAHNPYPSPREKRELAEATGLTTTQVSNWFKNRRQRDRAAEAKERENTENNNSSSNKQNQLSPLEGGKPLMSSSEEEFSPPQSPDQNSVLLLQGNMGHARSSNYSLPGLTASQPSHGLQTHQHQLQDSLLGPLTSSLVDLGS
#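 GST-Six1 + His-Eya2 (5X stock: 250/500 nM); Tris pH 8.0, 300 mM NaCl, 0.05% BSA, 0.02% Tween 20; GSH donor/Ni acceptor beads; 1 h 37 °C dark; AlphaScreen readout.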
# CtBP-E1A inh = inhibitors of CtBP/E1A interaction. AID 651724. 0.49% of 340,000 active. activity change, % (concentration not given with the values). AlphaScreen GST-E1A/His-CtBP binding, 1536-well; stronger effect = lower value; in the data active = activity change below about -65%; inconclusive = mostly about -30% to -63%
#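 Homogeneous bead-based format: GST-tagged E1A captured on glutathione donor beads, His-tagged CtBP on nickel acceptor beads; compounds precede bead addition by 2 h at 37 °C.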
# TDP1 inh = TDP1 (human) enzyme inhibition; Potency, µM (titrated, usually from 130 µM), for inactives: top-dose activity change, negative = inhibition, actives largely listed as inhibitors; recombinant TDP1, AlphaScreen DNA substrate cleavage; 0.28% of 350,000 active; AID 485290; also: potency is read from the fitted curve at half-maximal effect; nearly all actives have a fitted effect of over 40% in size
#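 Recombinant human Tdp1 (E. coli-expressed, 1 nM final) preincubated with compounds 15 min at room temperature, then 5'-biotin/3'-phosphotyrosine-FITC DNA substrate (15 nM final) added for 5 min. AlphaScreen beads (10 ug/ml final) added 10 min; cleavage lowers signal.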
# TDP1 cell CPT = growth inhibition of DT40 Tdp1-/-;hTDP1 cells with camptothecin (screen for TDP1 inhibitors); chicken DT40 Tdp1-/-;hTDP1 cells + 20 nM CPT, ATP luminescence, 48 h; Potency, µM (series often up to 46.2 µM), for the others: top-dose activity change, negative = growth inhibition, usual class: inhibitors; 12% of 420,000 active; AID 686979; also: potency is read from the fitted curve at half-maximal effect; nearly all actives have a fitted effect of over 55% in size
#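 Cell growth measured by CellTiter-Glo luminescence after a minimum 48 h, 37 C compound exposure with 20 nM CPT in Tdp1-knockout DT40 cells stably expressing hTDP1, seeded 400/well; qHTS titration format.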
# IL-1B inflam inh = blocks inflammasome-driven IL-1 beta release. THP-1 LPS/ATP IL-1B secretion, AlphaLISA, 16 h; stronger effect = lower value. activity change, % at 57.5 µM. 4.7% of 360,000 active. AID 743279; in the data active = activity change below about -50%; inconclusive = mostly about -30% to -49%
#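 THP-1 cells pretreated 1 hr with compounds (up to 57.5 uM final), then stimulated with LPS (250 ng/mL final) plus ATP (1.25 mM final); secreted IL-1B measured by AlphaLISA after 16 hr, decreased signal indicating inhibition.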
# Active calls of the source: *; u = inconclusive; x = no result shown; [ ] = remark or other dose. Rows were chosen to be rich in hits. Some 18% of all compounds tested hit in one or more screens of this group. Unless noted, calls follow the shape of the dose curve; as a rule, active = well fitted curve in the direction sought with a large enough effect; inconclusive = small, poorly fitted or top-dose-only effect, or another doubt; inactive = no such curve, though single readings can be large; an effect the other way counts as inactive or inconclusive. % is scaled to controls: 0 for no effect and ±100 for the full control effect.
SMILES,TDP1 cell noCPT,Six1-Eya2 blk,CtBP-E1A inh,TDP1 inh,TDP1 cell CPT,IL-1B inflam inh
CCn1c(=O)c2sccc2n2c(CCCC(=O)N3CCN(c4cccc(Cl)c4)CC3)nnc12,16µM*,x,x,0%,18µM*,x
Cc1ccsc1CN(C(=O)c1ccc(OCC(C)C)cc1)C1CCS(=O)(=O)C1 (centres undefined),15µM*,x,x,5%,u,x
CCN(CC)S(=O)(=O)c1cccc(-c2nnc(SC(C)C(=O)NCCC3=CCCCC3)o2)c1 (centres undefined),26µM*,3,0,1%,u,-24
CCOc1ccc(C(=O)Nc2ccc(N3CCN(C(C)=O)CC3)cc2)cc1[N+](=O)[O-],u,6,x,0%,u,-1
Cc1ccccc1CN1CCc2c(OCC(=O)N3CCCCC3)cccc2C1=O,u,-11,-5,-1%,u,u
CN(Cc1cn(Cc2cccc(C(F)(F)F)c2)nn1)C1CN(Cc2cn(Cc3cccc(C(F)(F)F)c3)nn2)S(=O)(=O)C1 (centres undefined),13µM*,-4,-8,x,13µM*,u
CC(C)CNC(=O)Nc1ccc(F)c(Cl)c1,-22%,13,-18,-4%,-1%,u
CCn1c(=S)sc2c(=O)n(CC(=O)Nc3ccccc3OC)c(C)nc21,u,0,-3,2%,u,4
COc1ccc(/C=N/OCC(=O)N2CC3(C)CC2CC(C)(C)C3)cc1 (centres undefined),-14%,0,8,4%,-15%,u
N#CC1=C(N)CCC1,-23%,x,x,x,-12%,x
Clc1nc(-c2ccccc2)cc(-c2ccccc2)n1,-24%,39,18,-3%,-29%,0
COc1ccc(-c2ccccc2)c2oc(-c3ccco3)cc(=O)c12,u,-1,x,x,-17%,16
COc1ccc(-c2cccc(-c3cc(=O)oc4cc(OC)cc(OC)c34)c2)cc1,0.65µM*,-2,0,1%[56.1 µM],1.3µM*,78
COc1ccc(NC(=O)c2cccc(N3C(=O)C4C5C=CC(C6CC56)C4C3=O)c2)cc1 (centres undefined),21µM*,0,-4,3%,u,0
C=CCn1c(SCC(=O)Nc2cc(C)on2)nc2sc3c(c2c1=O)CCCC3,9.2µM*,2,4,1%,23µM*,20
O=C1/C(=C/c2cccnc2)SC(=S)N1c1ccccc1,-8%,3,x,-1%,-16%,17
O=C(COC(=O)c1c[nH]c(=O)[nH]c1=O)Nc1ccccc1,0%,-1,18,-1%,-1%,7
COc1ccc(-c2cnnn2-c2ccc(NC(=O)c3c(F)cccc3F)cc2)cc1,26µM*,x,x,8%,12µM*,x
O=C(NCc1ccco1)c1ccc2c(c1)N(Cc1ccc(F)cc1)C(=O)c1ccccc1S2=O (centres undefined),16µM*,x,x,6%,u,x
Cc1ccc(-n2cc(CNCCCN3CCCC3=O)c(-c3ccc(F)cc3)n2)cc1,18µM*,-4,2,6%,u,-68*
CC(=O)Nc1ccc(S(=O)(=O)Nc2ccc(S(=O)(=O)Nc3ncccn3)cc2)cc1,-2%,-2,8,1%,-7%,2
O=c1[nH]c(CSc2nnnn2-c2ccc(Cl)cc2)nc2ccccc12,u,-7,-6,-8%,-27%,54
O=C(COc1ccc(F)cc1)Nc1c(C(=O)N2CCC(N3CCCCC3)CC2)oc2ccccc12,7.3µM*,-2,x,3%,u,u
CC[C@@H](C)[C@@H]1CN([C@@H](CN2CCC[C@H]2CN2C(N)=NC[C@H]2CC(C)C)C(C)C)C(=N)N1CCc1ccc(Cl)c(Cl)c1,u,6,-6,0%,u,-60*
Cc1ccc(C(=O)Nc2ccccc2)cc1S(=O)(=O)Nc1ccc(Br)cc1,u,x,x,-3%[12.3 µM],u,x
SMILES,TDP1 cell noCPT,Six1-Eya2 blk,CtBP-E1A inh,TDP1 inh,TDP1 cell CPT,IL-1B inflam inh
CCOC(=O)c1c(NC(=O)Cc2ccccc2)sc2c1CC(C)(C)NC2(C)C,u,3,-1,x,u,-28
COc1ccc(N(Cc2cc3cccc(C)c3[nH]c2=O)S(=O)(=O)c2ccc(OC)cc2)cc1,u,-2,4,7%,u,-10
COC(=O)[C@H](COC(C)(C)C)NC(=O)O[C@@H]1Cc2cc(Br)ccc2O[C@H]1c1cccc(OC)c1,x,x,x,4%,x,x
CCCC(=O)NC(c1ccco1)c1c(O)ccc2ccccc12 (centres undefined),u,-6,-9,8%,u,10
CCOC(=O)CNC(=O)CN1CCCN(S(=O)(=O)c2ccc(Br)s2)CC1,u,-4,-2,4%,-24%,-10
CCOC(=O)C1=C(CN2CCN(c3cc(C)ccc3C)CC2)NC(=O)NC1c1ccccc1 (centres undefined),18µM*,x,x,5%,u,x
COc1cc(C2c3cc4c(cc3C(OC3OC5COC(c6cccs6)OC5C(O)C3O)C3COC(=O)C23)OCO4)cc(OC)c1O (centres undefined),0.026µM*,1,1,5%,0.023µM*,15
Cc1ccc(NCc2cc3cc4c(cc3n(CC(=O)Nc3ccc(F)cc3F)c2=O)OCCO4)cc1,x,x,x,-6%,x,x
COc1ccc(S(=O)(=O)N(CC(=O)NC(C)c2ccccc2)c2ccc(C)cc2)cc1OC (centres undefined),5.8µM*,x,x,5%[2.28 µM],u,x
COc1ccc(Cn2cc(CN3CCc4onc(-c5ccc(Br)cc5)c4C3=O)nn2)cc1,21µM*,-6,9,x,16µM*,0
Cc1cc(NC(=O)CSc2nc(=O)n(CCN(C)C)c3c2CCCC3)no1,-6%,1,2,4%,12%,2
CCCCCCn1c(=O)n2n(c1=O)C[C@]1(OC(=O)NC3CC3)CN(S(=O)(=O)c3ccc(C)cc3)C[C@]1(O)C2,12µM*,0,6,x,u,19
c1ccc(CN2CCN(C3CCCSc4ccccc43)CC2)cc1 (centres undefined),23µM*,-7,3,x,u,-28
CCCCOC(=O)CSc1nnc(-c2cc(OC)c(OC)c(OC)c2)o1,4%,6,1,0%,-5%,4
Cc1cccc(N(C(=O)c2snc(C(N)=O)c2N)C(C(=O)NCC2CCCO2)c2cccs2)c1 (centres undefined),0.41µM*,4,x,3%,-88%,13
